Here are results for 2 compounds from ChEMBL document CHEMBL1961873, “Compounds: GSK PKIS; Assays: Nanosyn kinase panel” (2012).

For experiment [1], the target named is T1, Inhibitor of nuclear factor kappa-B kinase subunit epsilon (Homo sapiens) (UniProt Q14164).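 Further: reported values are averaged percent inhibition figures against human IKKε.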
T1 sequence (whole entry): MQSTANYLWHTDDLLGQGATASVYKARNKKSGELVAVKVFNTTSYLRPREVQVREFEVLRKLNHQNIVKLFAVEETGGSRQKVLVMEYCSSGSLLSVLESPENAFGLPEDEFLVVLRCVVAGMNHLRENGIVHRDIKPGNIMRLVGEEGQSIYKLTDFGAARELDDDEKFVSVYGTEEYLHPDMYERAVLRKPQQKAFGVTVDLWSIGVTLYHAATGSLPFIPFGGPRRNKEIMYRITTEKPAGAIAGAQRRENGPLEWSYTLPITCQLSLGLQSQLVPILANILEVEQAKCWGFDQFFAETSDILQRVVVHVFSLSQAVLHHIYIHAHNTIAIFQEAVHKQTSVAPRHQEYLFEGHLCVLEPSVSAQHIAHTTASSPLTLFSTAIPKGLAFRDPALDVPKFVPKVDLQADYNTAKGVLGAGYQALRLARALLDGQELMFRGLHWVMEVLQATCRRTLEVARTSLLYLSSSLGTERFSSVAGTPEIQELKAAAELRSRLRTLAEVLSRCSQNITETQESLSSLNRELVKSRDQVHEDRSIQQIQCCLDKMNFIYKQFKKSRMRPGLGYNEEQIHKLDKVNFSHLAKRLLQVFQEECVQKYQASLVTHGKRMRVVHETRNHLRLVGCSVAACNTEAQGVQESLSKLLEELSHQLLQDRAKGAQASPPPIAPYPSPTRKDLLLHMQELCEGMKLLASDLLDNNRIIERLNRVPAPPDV
The following applies: at 1 µM.

In experiment [2] the target is T2, Serine/threonine-protein kinase Nek1 (Homo sapiens) (UniProt Q96PY6).
T2 sequence (whole entry): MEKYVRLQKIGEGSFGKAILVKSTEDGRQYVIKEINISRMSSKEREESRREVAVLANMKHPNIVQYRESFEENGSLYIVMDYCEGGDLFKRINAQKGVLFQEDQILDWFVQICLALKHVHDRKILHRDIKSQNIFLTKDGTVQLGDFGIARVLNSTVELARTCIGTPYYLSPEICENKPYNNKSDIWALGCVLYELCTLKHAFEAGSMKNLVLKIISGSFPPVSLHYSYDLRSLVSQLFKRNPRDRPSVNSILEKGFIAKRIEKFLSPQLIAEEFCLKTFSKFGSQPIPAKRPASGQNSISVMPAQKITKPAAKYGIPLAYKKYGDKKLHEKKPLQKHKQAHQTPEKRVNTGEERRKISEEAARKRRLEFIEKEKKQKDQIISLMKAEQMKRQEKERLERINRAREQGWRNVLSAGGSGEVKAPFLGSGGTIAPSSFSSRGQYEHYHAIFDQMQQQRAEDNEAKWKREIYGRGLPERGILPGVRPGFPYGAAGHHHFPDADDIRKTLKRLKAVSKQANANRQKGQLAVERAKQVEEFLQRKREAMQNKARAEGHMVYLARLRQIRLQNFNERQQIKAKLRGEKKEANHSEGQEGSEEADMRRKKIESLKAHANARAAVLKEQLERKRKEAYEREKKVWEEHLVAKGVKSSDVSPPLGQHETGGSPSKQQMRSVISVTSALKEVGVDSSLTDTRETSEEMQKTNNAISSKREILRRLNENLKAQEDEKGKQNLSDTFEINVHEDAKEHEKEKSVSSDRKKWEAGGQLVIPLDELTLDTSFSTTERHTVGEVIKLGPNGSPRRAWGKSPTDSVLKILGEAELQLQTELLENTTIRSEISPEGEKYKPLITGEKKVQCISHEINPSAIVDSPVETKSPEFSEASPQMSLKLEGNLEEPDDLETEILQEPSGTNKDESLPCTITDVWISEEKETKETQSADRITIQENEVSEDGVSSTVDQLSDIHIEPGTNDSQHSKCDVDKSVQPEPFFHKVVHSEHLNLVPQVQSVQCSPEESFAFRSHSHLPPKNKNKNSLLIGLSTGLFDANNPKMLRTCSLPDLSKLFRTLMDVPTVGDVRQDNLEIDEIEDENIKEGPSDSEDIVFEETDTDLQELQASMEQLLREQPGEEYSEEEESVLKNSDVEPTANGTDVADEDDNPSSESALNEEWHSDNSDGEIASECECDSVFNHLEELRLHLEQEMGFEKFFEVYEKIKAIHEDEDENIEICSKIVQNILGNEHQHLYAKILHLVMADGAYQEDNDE
Conditions: at 0.1 µM.

Experiment [3] deals with T2, Serine/threonine-protein kinase Nek1 (Homo sapiens). Conditions: at 1 µM.
The target in experiment [4] is T3, Serine/threonine-protein kinase Nek2 (Homo sapiens) (UniProt P51955).
T3 sequence (whole entry): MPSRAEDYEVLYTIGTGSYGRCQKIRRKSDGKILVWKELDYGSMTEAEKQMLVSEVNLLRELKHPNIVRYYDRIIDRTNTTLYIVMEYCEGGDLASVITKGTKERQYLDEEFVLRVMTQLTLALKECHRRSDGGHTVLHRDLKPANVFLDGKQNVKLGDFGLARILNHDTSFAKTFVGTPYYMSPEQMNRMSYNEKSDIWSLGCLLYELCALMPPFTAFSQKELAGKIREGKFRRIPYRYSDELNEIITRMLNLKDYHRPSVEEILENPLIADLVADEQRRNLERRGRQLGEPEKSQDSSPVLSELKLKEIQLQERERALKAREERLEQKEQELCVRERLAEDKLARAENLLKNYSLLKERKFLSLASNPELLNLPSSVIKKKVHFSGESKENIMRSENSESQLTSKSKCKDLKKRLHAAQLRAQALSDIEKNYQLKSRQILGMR
The following applies: at 0.1 µM.

For experiment [5], the target named is T3, Serine/threonine-protein kinase Nek2 (Homo sapiens). The following applies: at 1 µM.
Experiment [6] has as its target Serine/threonine-protein kinase Nek6 (Homo sapiens) (UniProt Q9HC98). Conditions: at 0.1 µM.
Experiment [7] shares this target. The following applies: at 1 µM.
The target of experiment [8] is Serine/threonine-protein kinase Nek7 (Homo sapiens) (UniProt Q8TDX7). The following applies: at 0.1 µM.
For experiment [9] the target is unchanged. Conditions: at 1 µM.
Experiment [10] deals with T4, Serine/threonine-protein kinase Nek9 (Homo sapiens) (UniProt Q8TD19).
T4 sequence (whole entry): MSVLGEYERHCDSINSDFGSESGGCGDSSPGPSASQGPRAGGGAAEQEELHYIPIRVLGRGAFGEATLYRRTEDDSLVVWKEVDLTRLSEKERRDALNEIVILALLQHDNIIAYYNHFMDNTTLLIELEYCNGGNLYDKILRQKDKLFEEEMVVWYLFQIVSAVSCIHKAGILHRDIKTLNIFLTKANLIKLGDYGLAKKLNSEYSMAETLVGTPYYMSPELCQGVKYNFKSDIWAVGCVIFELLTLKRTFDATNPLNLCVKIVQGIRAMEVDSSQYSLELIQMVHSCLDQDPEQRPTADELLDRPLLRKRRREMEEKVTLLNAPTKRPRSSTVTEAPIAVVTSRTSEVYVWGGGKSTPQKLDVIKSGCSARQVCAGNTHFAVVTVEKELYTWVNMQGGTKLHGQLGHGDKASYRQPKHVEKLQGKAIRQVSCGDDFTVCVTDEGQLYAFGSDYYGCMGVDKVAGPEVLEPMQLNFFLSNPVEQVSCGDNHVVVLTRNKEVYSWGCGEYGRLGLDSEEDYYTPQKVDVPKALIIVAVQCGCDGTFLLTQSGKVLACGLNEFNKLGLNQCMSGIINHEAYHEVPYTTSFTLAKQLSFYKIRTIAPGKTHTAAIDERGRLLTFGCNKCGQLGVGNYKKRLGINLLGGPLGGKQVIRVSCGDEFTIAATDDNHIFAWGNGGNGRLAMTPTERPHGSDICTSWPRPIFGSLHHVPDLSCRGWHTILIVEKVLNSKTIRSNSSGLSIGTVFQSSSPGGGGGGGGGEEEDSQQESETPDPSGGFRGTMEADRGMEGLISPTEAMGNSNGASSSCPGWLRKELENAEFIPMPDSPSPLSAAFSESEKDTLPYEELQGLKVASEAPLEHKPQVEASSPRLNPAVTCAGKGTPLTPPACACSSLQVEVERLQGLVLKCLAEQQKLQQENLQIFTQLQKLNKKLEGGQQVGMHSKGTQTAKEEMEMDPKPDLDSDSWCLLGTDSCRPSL
Conditions: at 0.1 µM.

The target of experiment [11] is T4, Serine/threonine-protein kinase Nek9 (Homo sapiens). Conditions: at 1 µM.
The target of experiment [12] is Serine/threonine-protein kinase PLK1 (Homo sapiens) (UniProt P53350). Conditions: at 0.1 µM.
Experiment [13] shares this target. The following applies: at 1 µM.
Experiment [14] concerns the target T5, Dual specificity protein kinase TTK (Homo sapiens) (UniProt P33981).
T5 sequence (whole entry): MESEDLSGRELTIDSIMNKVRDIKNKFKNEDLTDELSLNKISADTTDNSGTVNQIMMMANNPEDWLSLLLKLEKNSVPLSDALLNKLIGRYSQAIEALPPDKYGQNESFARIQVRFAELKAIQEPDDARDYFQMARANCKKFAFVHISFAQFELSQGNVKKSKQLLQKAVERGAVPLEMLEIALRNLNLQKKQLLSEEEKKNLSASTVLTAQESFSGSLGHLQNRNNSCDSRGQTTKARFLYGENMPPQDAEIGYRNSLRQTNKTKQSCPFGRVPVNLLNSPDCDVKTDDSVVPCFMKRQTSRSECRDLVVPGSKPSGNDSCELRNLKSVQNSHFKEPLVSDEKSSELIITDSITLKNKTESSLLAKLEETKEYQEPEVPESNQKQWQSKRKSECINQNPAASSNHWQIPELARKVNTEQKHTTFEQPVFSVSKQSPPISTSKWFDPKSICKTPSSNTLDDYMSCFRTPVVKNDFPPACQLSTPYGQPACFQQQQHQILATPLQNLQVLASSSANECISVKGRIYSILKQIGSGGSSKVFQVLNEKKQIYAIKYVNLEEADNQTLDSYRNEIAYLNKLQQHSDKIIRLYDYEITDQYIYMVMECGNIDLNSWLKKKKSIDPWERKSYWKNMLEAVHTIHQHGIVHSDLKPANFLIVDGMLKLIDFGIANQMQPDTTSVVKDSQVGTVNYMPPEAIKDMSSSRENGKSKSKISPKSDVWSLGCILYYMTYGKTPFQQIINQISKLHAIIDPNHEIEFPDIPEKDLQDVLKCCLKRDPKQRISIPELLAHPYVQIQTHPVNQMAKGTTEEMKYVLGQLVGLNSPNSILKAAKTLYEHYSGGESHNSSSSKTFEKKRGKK
Conditions: at 0.1 µM.

Experiment [15] deals with T6, Receptor-type tyrosine-protein kinase FLT3 (Homo sapiens), P36888 [D835Y].
T6 sequence (whole entry): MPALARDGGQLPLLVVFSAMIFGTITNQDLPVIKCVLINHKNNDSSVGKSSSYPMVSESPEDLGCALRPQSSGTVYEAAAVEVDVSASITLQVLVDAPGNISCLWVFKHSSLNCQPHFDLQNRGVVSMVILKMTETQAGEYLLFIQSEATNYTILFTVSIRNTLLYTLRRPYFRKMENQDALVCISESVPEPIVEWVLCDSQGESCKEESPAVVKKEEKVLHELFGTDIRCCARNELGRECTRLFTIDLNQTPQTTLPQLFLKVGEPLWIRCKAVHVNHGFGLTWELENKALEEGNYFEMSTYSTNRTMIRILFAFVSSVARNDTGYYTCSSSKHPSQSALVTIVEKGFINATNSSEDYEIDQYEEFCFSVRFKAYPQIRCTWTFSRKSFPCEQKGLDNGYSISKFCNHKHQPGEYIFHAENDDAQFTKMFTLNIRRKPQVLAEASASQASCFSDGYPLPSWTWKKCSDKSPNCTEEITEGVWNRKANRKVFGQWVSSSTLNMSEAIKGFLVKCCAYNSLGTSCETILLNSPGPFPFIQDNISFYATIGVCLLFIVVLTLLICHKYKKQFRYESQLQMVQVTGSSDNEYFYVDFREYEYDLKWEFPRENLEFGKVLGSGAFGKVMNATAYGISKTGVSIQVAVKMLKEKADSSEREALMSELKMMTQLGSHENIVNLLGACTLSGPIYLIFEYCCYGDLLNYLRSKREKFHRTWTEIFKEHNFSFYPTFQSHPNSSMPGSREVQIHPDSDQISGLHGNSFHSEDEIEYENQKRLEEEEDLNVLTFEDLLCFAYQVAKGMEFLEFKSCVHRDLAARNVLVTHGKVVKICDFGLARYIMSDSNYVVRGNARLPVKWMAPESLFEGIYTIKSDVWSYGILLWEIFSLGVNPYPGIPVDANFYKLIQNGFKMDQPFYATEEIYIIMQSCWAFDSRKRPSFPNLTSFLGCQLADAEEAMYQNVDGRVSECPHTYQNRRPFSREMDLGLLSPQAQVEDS
Conditions: at 1 µM.

Experiment [16] addresses Vascular endothelial growth factor receptor 3 (Homo sapiens) (UniProt P35916). The following applies: at 0.1 µM.
Experiment [17] has the same target. Conditions: at 1 µM.
The target of experiment [18] is Macrophage colony-stimulating factor 1 receptor (Homo sapiens) (UniProt P07333). The following applies: at 0.1 µM.
For experiment [19] the target is unchanged. Conditions: at 1 µM.
The target in experiment [20] is Tyrosine-protein kinase Fyn (Homo sapiens) (UniProt P06241). The following applies: at 0.1 µM.

The inhibition is the change of the read-out against control, counted positive when it falls.

Chain of Macrophage colony-stimulating factor 1 receptor (Homo sapiens) (P07333 whole entry): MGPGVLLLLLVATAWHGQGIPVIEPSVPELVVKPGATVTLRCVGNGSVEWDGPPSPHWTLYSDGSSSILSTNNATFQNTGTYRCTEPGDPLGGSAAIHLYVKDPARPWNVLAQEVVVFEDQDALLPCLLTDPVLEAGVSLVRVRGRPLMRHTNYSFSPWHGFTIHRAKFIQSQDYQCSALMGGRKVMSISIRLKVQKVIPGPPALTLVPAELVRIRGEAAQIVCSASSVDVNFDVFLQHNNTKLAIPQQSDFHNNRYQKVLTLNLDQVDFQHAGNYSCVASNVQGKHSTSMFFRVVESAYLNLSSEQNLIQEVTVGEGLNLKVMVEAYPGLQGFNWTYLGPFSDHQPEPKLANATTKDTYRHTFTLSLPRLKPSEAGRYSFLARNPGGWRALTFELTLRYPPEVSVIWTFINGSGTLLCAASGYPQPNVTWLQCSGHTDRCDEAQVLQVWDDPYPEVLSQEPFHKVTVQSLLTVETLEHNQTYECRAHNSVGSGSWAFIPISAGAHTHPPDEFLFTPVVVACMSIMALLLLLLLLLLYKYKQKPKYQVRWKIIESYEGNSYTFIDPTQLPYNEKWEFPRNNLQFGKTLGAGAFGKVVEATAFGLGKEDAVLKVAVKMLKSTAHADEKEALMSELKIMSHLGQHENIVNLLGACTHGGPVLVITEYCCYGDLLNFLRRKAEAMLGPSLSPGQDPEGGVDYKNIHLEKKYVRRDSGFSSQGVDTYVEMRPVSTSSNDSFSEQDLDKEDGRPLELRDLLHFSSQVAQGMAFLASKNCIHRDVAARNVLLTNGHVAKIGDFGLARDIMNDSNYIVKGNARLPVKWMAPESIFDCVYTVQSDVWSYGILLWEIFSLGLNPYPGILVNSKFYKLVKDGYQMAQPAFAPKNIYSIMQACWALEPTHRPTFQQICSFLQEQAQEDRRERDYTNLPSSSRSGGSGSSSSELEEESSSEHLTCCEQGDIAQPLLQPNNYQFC
Chain of Serine/threonine-protein kinase PLK1 (Homo sapiens) (P53350 whole entry): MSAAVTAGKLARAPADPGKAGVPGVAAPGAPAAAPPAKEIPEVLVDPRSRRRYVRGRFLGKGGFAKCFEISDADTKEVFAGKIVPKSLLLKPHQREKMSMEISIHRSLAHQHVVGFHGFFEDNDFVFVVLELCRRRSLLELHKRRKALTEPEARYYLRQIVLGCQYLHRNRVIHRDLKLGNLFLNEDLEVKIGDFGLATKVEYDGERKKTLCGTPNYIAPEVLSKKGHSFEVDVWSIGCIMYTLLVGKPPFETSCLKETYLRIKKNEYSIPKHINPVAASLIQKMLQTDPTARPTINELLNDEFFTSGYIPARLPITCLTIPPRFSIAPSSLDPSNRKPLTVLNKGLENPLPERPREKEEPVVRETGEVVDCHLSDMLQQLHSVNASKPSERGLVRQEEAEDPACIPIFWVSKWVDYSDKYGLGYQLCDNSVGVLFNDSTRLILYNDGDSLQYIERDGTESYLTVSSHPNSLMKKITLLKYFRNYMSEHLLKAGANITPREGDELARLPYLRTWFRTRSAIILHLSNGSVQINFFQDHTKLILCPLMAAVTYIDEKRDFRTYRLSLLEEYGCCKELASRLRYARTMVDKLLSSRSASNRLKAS
Chain of Serine/threonine-protein kinase Nek6 (Homo sapiens) (Q9HC98 whole entry): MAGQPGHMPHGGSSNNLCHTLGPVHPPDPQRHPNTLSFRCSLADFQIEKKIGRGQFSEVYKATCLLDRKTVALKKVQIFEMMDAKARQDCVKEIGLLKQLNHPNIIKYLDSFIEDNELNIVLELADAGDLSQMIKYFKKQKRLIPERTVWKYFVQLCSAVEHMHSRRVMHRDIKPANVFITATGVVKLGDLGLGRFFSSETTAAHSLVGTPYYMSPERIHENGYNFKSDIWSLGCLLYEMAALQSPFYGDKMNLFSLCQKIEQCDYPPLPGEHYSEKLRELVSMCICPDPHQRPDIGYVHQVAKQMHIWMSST
Chain of Vascular endothelial growth factor receptor 3 (Homo sapiens) (P35916 whole entry): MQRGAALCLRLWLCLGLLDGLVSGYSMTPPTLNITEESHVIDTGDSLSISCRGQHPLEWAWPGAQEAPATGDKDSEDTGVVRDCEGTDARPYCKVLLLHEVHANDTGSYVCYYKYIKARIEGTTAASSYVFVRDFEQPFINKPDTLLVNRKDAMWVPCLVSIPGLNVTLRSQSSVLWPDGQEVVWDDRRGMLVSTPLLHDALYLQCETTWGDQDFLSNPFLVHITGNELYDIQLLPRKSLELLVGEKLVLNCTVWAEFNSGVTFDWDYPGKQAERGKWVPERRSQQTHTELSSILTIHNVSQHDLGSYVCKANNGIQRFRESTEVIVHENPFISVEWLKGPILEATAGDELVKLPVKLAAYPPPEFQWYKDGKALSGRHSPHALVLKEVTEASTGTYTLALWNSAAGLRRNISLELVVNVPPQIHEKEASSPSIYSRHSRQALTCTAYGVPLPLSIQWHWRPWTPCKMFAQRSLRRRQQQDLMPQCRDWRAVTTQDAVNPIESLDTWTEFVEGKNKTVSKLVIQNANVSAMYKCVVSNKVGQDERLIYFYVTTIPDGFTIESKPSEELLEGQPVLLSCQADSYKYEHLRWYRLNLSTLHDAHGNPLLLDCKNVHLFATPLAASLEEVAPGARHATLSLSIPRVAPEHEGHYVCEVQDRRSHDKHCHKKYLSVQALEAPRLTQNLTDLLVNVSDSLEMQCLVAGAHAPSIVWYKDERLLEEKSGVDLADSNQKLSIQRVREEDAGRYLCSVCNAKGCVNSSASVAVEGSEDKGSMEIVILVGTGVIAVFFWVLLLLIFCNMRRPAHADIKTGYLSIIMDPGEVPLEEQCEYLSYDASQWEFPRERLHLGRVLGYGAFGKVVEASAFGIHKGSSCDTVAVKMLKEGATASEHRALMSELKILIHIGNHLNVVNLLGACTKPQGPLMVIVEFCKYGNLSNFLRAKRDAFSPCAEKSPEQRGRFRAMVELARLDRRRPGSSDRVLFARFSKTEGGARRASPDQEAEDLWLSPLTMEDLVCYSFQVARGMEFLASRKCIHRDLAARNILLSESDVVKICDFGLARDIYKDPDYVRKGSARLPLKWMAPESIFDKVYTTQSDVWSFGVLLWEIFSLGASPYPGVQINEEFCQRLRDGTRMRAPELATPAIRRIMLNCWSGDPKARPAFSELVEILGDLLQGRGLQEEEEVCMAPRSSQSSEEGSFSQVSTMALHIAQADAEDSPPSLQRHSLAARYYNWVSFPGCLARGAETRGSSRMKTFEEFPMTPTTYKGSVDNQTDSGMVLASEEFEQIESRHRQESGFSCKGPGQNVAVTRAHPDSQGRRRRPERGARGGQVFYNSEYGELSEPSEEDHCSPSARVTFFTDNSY
Chain of Serine/threonine-protein kinase Nek7 (Homo sapiens) (Q8TDX7 whole entry, looked up): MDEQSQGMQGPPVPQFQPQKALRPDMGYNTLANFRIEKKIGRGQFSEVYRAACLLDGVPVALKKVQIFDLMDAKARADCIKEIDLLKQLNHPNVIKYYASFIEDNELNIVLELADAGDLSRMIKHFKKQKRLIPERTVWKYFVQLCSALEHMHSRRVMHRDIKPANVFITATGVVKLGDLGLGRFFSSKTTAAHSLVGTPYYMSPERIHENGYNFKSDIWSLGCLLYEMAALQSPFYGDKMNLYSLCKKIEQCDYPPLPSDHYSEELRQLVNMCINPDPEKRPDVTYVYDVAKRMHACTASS
Chain of Tyrosine-protein kinase Fyn (Homo sapiens) (P06241 2-537 limits assumed): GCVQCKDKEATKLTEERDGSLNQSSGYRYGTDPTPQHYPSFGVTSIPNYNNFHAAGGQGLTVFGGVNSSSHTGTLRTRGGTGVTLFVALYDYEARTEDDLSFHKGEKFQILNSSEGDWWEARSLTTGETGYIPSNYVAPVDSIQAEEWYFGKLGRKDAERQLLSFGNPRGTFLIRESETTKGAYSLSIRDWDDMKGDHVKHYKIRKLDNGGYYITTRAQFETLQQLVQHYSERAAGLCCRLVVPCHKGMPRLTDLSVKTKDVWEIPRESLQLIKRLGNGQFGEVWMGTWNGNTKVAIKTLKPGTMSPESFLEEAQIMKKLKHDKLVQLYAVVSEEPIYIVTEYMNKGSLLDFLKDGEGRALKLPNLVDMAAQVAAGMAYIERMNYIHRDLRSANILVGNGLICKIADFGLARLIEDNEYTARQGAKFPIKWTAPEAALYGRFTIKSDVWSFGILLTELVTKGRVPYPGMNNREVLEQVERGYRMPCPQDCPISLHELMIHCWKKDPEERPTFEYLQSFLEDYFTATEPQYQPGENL

As for `COc1cc(N2CCN(C(C)C)CC2)ccc1Nc1nc(Nc2cccc(F)c2C(=O)O)c2cc[nH]c2n1`, the inhibition in experiment [1] turned out to be 7.25%; in experiment [2], 2.08%; in [3] it was 5.01%; in experiment [4], 5.22%; in experiment [5] it was 3.86%; in experiment [6] it was 2.61%. Moreover, the inhibition is 5.14% in experiment [7]; 3.58% in experiment [8]; 3.43% in experiment [9]; 9.89% in experiment [10]; 4.56% in experiment [11]; 6.28% in [12]. Moreover, the inhibition in [13] was 29.6%; in experiment [14], 62.3%; in [15] it was 12.6%; in experiment [16], 2.54%; in experiment [17] it was -0.47%; in experiment [18], 2.82%. The results for the inhibition in experiment [19] and in [20] were 2.24% and -0.12%, respectively.
In the case of `COC(=O)Nc1nc2ccc(Oc3ccc(NC(=O)Nc4cc(C(F)(F)F)ccc4F)cc3)cc2s1`, the inhibition was -1.19% in [1]; 1.14% in experiment [2]; 1.38% in experiment [3]; -0.09% in experiment [4]; 0.69% in experiment [5]; -1.08% in [6]. Besides, the inhibition in [7] is -4.58%; in [8] it was 1.35%; in experiment [9] it was 0.53%; in [10], -1.57%; in experiment [11], -3.04%; in experiment [12], 1.23%. In addition, the inhibition in [13] came out at 0.38%; in [14] it was 0.59%; in experiment [15] it was 13.5%; in experiment [16], 10.4%; in [17], 52.8%; in [18], 2.52%. In addition, the inhibition in [19] was 39.1%; in [20] it was 6.49%.
